Compounds with a hit are over-represented: about 4.2% of the library has one in this group of screens.
Wnt act: Wnt/beta-catenin pathway activators, primary screen, cell-based, plate reader, single point; activation, % at 9.35 µM; Wnt/beta-catenin reporter cell assay, activator; 300,000 compounds, 1.2% hits; AID 743398, 2014; in the data active = activation above about 30%, passing the limit was not always enough; inconclusive = no clear call, values can overlap the other calls;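 also: 0% = neutral control wells and 100% = positive control wells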
MITF TRPM1 HTS: activators of MITF-driven TRPM1 promoter reporter, primary screen, cell-based, SK-MEL-5, luciferase, single point | AID 588334, 2011 | SK-MEL-5 TRPM1-promoter luciferase, 24 h; % of positive control, neutral wells = 0 | activation, % at 12.5 µM | 300,000 compounds, 0.75% hits;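 active = mean activation of at least 80% with every replicate also reaching 80%; inconclusive = mean reaches 80% but some replicate falls short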;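 also: 0% = neutral control wells and 100% = parthenolide positive control wells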
AHR activator: AHR activators, primary screen, cell-based, luminescence, luciferase reporter, human; Aryl hydrocarbon receptor (Homo sapiens), P35869; AHR-responsive luciferase reporter cells; activation, % at 5 µM; 320,000 compounds, 2.5% hits; AID 2796, 2010; in the data active = activation above about 47%;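 also: 0% = vehicle wells and 100% = reference agonist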
Target sequence (P35869 whole entry, looked up): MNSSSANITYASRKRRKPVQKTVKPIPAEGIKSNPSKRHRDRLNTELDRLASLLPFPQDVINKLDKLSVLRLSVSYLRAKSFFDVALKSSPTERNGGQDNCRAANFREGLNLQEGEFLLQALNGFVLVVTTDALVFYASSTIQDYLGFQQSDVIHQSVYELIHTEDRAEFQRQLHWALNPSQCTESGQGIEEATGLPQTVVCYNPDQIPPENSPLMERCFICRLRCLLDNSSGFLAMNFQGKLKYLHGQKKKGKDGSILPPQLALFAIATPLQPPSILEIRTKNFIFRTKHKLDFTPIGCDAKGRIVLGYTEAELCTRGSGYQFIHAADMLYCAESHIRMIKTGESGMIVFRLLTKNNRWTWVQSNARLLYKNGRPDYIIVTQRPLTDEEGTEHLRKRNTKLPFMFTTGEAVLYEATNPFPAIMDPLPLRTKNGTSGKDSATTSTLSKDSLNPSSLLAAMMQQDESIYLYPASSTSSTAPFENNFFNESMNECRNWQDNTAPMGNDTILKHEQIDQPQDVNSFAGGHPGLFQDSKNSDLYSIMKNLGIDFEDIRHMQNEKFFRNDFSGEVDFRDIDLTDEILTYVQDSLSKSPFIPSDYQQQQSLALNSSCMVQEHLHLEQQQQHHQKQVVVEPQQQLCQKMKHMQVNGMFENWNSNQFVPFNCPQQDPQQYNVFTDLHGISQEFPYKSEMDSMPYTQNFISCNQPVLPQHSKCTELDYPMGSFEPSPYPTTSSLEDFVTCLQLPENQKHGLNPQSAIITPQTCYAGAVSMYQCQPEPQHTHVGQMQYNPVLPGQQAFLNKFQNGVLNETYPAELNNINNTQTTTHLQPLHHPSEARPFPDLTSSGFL
GAA850 FXN act: FXN promoter activators, primary screen, cell-based, luciferase luminescence, HEK293 lucGAA850. HEK293 lucGAA850 FXN promoter luciferase reporter, 24 h; percent of 10 µM SAHA response. activation, % at 6 µM. 360,000 compounds, 0.56% hits;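 active = activation above the average of all compounds screened plus 3 SD, cutoff fixed separately per campaign, cut at about 7.5% in these data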;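 also: 0% = DMSO wells and 100% = 10 µM SAHA wells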
esBAF inh: Bmi1 luciferase reporter increase in mESCs, primary screen, esBAF inhibitor project, mouse ES cells, Bmi1 luciferase knock-in, single point; 24 h; 100% = twice the neutral-well signal; reporter increase, % at 12.5 µM; 350,000 compounds, 2% hits; in the data active = activation above about 40%; inconclusive = no clear call, values can overlap the other calls;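 also: 0% = median of the plate's neutral control wells and 100% = double that signal; a rise in the Bmi1 reporter signal indicates esBAF inhibition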
An asterisk follows results filed as active; ? = inconclusive; . = not tested or not shown.

SMILES	Wnt act	MITF TRPM1 HTS	AHR activator	GAA850 FXN act	esBAF inh
O=C(NC1Cc2ccccc2C1)[C@H]1N[C@H]2c3cccc(=O)n3C[C@H]2[C@@H]1CO	.	.	.	.	-2
CCNc1oc(COc2cccc(C)c2)nc1C#N	.	12	31	0	45*
COCCOc1ccc(C(F)(F)F)cc1NC(=O)c1ccc(F)cc1	-2	2	54*	3	.
COCCNC(=O)C[C@@H]1CC[C@H](NC(=O)NC2CCCC2)[C@@H](CO)O1	.	.	.	.	0
COc1cccc(C(=O)O/N=C(\N)c2ccc(C)cc2)c1	29	59	68*	6	43
COc1cc(SC)ccc1C(=O)NCCCn1ccnc1	-1	.	59*	-1	-3
Cc1ccc(-c2csc(NC(=O)CSc3nc(C)cs3)n2)cc1	6	46	14	4	45*
C(=N\Nc1ncnc2sc3c(c12)CCC3)/c1cccs1	.	-10	56*	13*	2
N#Cc1c(NC(=O)c2ccco2)sc2c1CCC2	2	91*	4	3	54*
O=C(Cc1ccc(Br)cc1)N1CCCCCC1	.	.	15	7	57*
O=C(Nc1ccccc1)OCCN1CCN(Cc2ccccc2)CCC1=O	-3	11	3	-2	-15
CO[C@@H]1CN(C)C(=O)c2ccc(NC(C)=O)cc2OC[C@@H](C)N(C(=O)Cc2ccccn2)C[C@H]1C	.	.	.	.	0
COc1ccc(CCN2CCCC(CN(C)C(=O)c3cc(C)oc3C)C2)cc1 (configuration not stated)	?	75	2	1	72*
O=C(NC1CCCCC1)c1cc(-c2ccc(O)cc2)on1	-3	93*	-3	3	42*
C[C@@H]1CCCCO[C@@H](CN(C)C(=O)Nc2cccc3ccccc23)[C@H](C)CN([C@@H](C)CO)C(=O)c2cc(NS(=O)(=O)c3ccc(Cl)cc3)ccc2O1	.	.	.	.	8
C[C@@H](NC(=O)C[C@H]1C[C@H]2c3cc(NC(=O)c4ccc5c(c4)OCO5)ccc3O[C@H]2[C@@H](CO)O1)c1ccccc1	.	.	.	.	-1
O=C(Nc1ccc(N2CCCC2)cc1)c1ccc2ccccc2c1	32*	48	0	3	40
O=C(NC(=S)Nc1ccccn1)c1ccco1	27	50	9	7	.
Cc1ccc(/C=C/C(=O)NCc2cccs2)c(C)c1	29	41	18	2	.
N/C(=N\OC(=O)c1ccoc1)c1ccc(Br)cc1	42*	93*	6	3	44*
Cc1ccc(-c2cc(C(=O)N3CCN(C(=O)c4ccco4)CC3)no2)cc1	.	4	15	2	-4
COC(=O)c1sc(NC(=O)c2oc3ccccc3c2C)nc1C	.	18	12	3	60*
O=C(NC(=S)Nc1ccccn1)c1ccc(-c2ccccc2)cc1	-1	117*	3	4	.
Cc1ccc(S(=O)(=O)Cc2ccc(C(=O)N3CCN(c4ccccn4)CC3)o2)cc1	-1	-9	17	-1	0
CN1C[C@H](O)COC[C@H]2O[C@@H](CC(=O)N3CCN(c4ccccc4)CC3)CC[C@@H]21	.	.	.	.	-1
SMILES	Wnt act	MITF TRPM1 HTS	AHR activator	GAA850 FXN act	esBAF inh
Cc1ccc(S(=O)(=O)N[C@@H]2C=C[C@@H](CC(=O)N3CCN(c4ccccc4)CC3)O[C@H]2CO)cc1	.	.	.	.	4
COc1ccc(NC(=O)Nc2ccc3c(c2)C(=O)N([C@H](C)CO)C[C@@H](C)[C@H](CN(C)Cc2ccc(-c4ccccc4)cc2)O3)cc1	.	.	.	.	0
COc1ccccc1C#Cc1ccc2c(c1)[C@H]1[C@H](CCN1C(=O)c1ccc(F)cc1)[C@H](CO)N2	.	.	.	.	6
C[C@H](CO)N1C[C@H](C)[C@@H](CN(C)C)OCCCC[C@H](C)Oc2ccc(NC(=O)Cc3ccccc3)cc2C1=O	.	.	.	.	-3
COC(=O)C(C(=O)OC)C(CC(=O)c1ccc(C)cc1)c1cc(OC)c(OC)c(OC)c1 (configuration not stated)	-1	-8	3	4	-7
O=C(CCN1CCCCC1)NCC[C@H]1CC[C@@H](NC(=O)C2CC2)[C@H](CO)O1	.	.	.	.	2
C[C@H](O)C#Cc1ccc2c(c1)O[C@H](CN(C)C(=O)CC1CC1)[C@H](C)CN([C@@H](C)CO)S2(=O)=O	.	.	.	.	3
Oc1[nH]c(N=C2N=c3ccccc3=N2)c2ccccc12	29	-29	58*	1	11
Cc1ncoc1C(=O)Nc1nccs1	-2	6	-2	-3	5
N/C(=N\OC(=O)c1cccnc1)c1ccccc1Cl	9	17	2	1	74*
COc1cccc(CN(Cc2ccco2)C(c2ccc(F)cc2)c2nnnn2C(C)(C)C)c1 (configuration not stated)	.	5	0	1	-13
CC(=O)N(/N=C1\Sc2ccccc2C1=O)c1ccc(C)cc1C	.	-46	38	-13	.
CCn1nc2cc(C(=O)NCC34CC5CC(CC(C5)C3)C4)ccc2c1OC	-1	4	3	-1	-1
CO[C@@H]1CN(C)C(=O)c2ccc(NC(=O)Cc3ccccc3)cc2OC[C@@H](C)N(C(C)=O)C[C@@H]1C	.	.	.	.	3
COc1ccc(-c2cn3ccc4ccccc4c3n2)cc1	1	13	48*	6	14
C/C=C/c1cnc2c(c1)C(=O)N([C@@H](C)CO)C[C@@H](C)[C@@H](CN(C)S(=O)(=O)c1cn(C)cn1)O2	.	.	.	.	-5
CN(C)c1ccc(NC(=O)CN2CCc3ccccc3C2)cc1	5	46	15	7	44*
CC(C)NC(=O)Nc1cccc2c1O[C@@H](CN(C)C(=O)NC1CCCCC1)[C@@H](C)CN([C@@H](C)CO)C2=O	.	.	.	.	1
C[C@H](CO)N1C[C@H](C)[C@@H](CN(C)C(=O)Cc2ccccc2)OCCCC[C@H](C)Oc2ccc(NS(=O)(=O)c3ccc(F)cc3)cc2C1=O	.	.	.	.	5
CC(Oc1ccc(Cl)cc1Cl)c1nc(-c2ccccn2)no1 (configuration not stated)	.	131*	6	5	103*
O=C(/C=C\c1ccco1)Oc1cccc2cccnc12	40*	-12	4	2	.
CCOC(=O)c1cc2nc(-c3ccccc3)cc(C)n2n1	-1	.	1	-2	-1

From PubChem
